Results on 8 molecules are retold here after PubChem BioAssay (NCI).

This is part of a sample that, as a whole, favours compounds with a hit. Of some 83,000 tested, about 20% had one in any assay.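 Step 1: grow cells in 96-well plates. Step 2: add test compound at a single concentration. Step 3: incubate 48 h. Step 4: record percent growth.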 Values without a mark were called inactive. The source made the active and inactive calls. Rule for the calls: active = growth percent below 10; inactive = the rest.

Holding throughout (assay): NCI-60 one-dose screen, 48 h (100 = growth as untreated, 0 = no growth, -100 = all killed)
Common to all, as to conditions: 10 µM unless noted

In assay [1] the test system is DU-145 prostate.
Assay [2] concerns K-562 leukemia.
Assay [3] has as its system MALME-3M melanoma.
The subject of assay [4] is MDA-MB-231 breast.
Assay [5] relates to RXF 393 renal.
Assay [6] has as its system SF-268 CNS.
The subject of assay [7] is SF-295 CNS.
Assay [8] deals with SF-539 CNS.
In assay [9] the test system is UACC-257 melanoma.
In assay [10] the test system is M14 melanoma.
The test system of assay [11] is HCT-15 colon.
Assay [12] relates to HT29 colon.
In assay [13] the test system is SNB-75 CNS.
For assay [14], the system named is SNB-19 CNS.
For assay [15], the system named is U251 CNS.
In assay [16] the test system is PC-3 prostate.
In assay [17] the test system is SK-MEL-5 melanoma.
Assay [18] has as its system UACC-62 melanoma.
Assay [19] deals with LOX IMVI melanoma.
For assay [20], the system named is SK-MEL-28 melanoma.

For the molecule `CCCCCCSc1ncnc2nc[nH]c12`, the growth in [1] is 95%; in [2], 70.7%; in assay [3], 102%; in assay [4], 96.8%; in assay [5], 78.1%; in assay [6] it was 96.3%. Further, the growth in [7] is 88.8%; in assay [8], 87.4%; in assay [9] it was 91.4%; in assay [10] it was 97%; in [11], 90.8%; in assay [12], 103%. Moreover, the growth in assay [13] is 91.2%; in assay [14], 86.2%; in assay [15], 90.1%; in [16] it was 85.2%; in assay [17], 94%; in [18], 77%. Also, the growth is 80.1% in [19] and 101% in [20].
In the case of `Fc1cc2[nH]ncc2c2c3c(c(-c4cn[nH]c4)nc12)CCCC3`, the growth in assay [1] was 7.37% (active); in assay [2], 15.4%; in assay [3] it was -14.8% (active); in assay [4], 3.56% (active); in [5], -56% (active); in assay [6], 3.1% (active). In addition, the growth in assay [7] is 9.21% (active); in [8], -30.7% (active); in assay [9], -22.2% (active); in assay [10] it was 1.03% (active); in assay [11] it was 4.51% (active); in assay [12] it was 11%. Also, the growth in [13] was 3.38% (active); in assay [14] it was 8.75% (active); in [15] it was -1.45% (active); in assay [16], 7.08% (active); in [17] it was -69.4% (active); in [18], -48% (active). The growth in assay [19] was 0.769% (active); in assay [20], 2.87% (active).
In the case of `Oc1c(CNCCNCc2cc(Cl)cc(Cc3ccccc3)c2O)cc(Cl)cc1Cc1ccccc1`, the growth in [1] was 24.2%; in [2], 13.2%; in assay [3] it was 8.23% (active); in [4] it was 36.2%; in [5], 17.6%; in assay [6], 18.6%. The growth is 0.247% (active) in [7]; 2.22% (active) in [8]; 16% in [9]; 2.36% (active) in assay [10]; 25.7% in assay [11]; 30.6% in assay [12]. The growth in assay [13] was 28.4%; in [14], 2.51% (active); in assay [15], 17%; in [16] it was 40.9%; in [17], -13.2% (active); in assay [18], -11.5% (active). Also, the growth is 4.57% (active) in assay [19] and 19.5% in [20].
For `C=C(C)[C@@H]1CC[C@]2(C(=O)N3CCN(C)CC3)CC[C@]3(C)[C@H](CC[C@@H]4[C@@]5(C)C/C(=C/c6ccncc6)[C@H](O)C(C)(C)[C@@H]5CC[C@]43C)[C@@H]12`, the growth in assay [1] is -12.4% [100 µM] (active); in assay [2], -13.4% [100 µM] (active); in assay [3] it was -55.1% [100 µM] (active); in assay [4] it was -48.5% [100 µM] (active); in assay [5] it was -88.5% [100 µM] (active); in assay [6], 4.1% [100 µM] (active). For the same molecule, the growth is -53.6% [100 µM] (active) in assay [7]; -72% [100 µM] (active) in [8]; -31.2% [100 µM] (active) in [9]; -13.6% [100 µM] (active) in assay [10]; -28.6% [100 µM] (active) in assay [11]; -65.8% [100 µM] (active) in assay [12]. Moreover, the growth is 4.76% [100 µM] (active) in assay [13]; 14.4% [100 µM] in [14]; -70.5% [100 µM] (active) in [15]; -20.2% [100 µM] (active) in assay [16]; -82.4% [100 µM] (active) in assay [17]; -56% [100 µM] (active) in [18]. Further, the growth in [19] was -77.3% [100 µM] (active); in assay [20] it was -54.3% [100 µM] (active).
`O=S(=O)(c1ccc(N/N=C\c2ccccc2Cl)cc1)c1ccc(N/N=C/c2ccccc2Cl)cc1`: the growth is 92.1% in assay [1]; 86.1% in [2]; 94.6% in assay [3]; 81.6% in assay [4]; 106% in assay [5]; 67.8% in assay [6]. Also, the growth is 89.6% in assay [7]; 89.7% in assay [8]; 92.1% in assay [9]; 84.7% in assay [10]; 73.7% in [11]; 79.2% in assay [12]. Besides, the growth in assay [13] is 61.5%; in assay [14] it was 90.4%; in assay [15], 90.1%; in assay [16] it was 54.7%; in assay [17] it was 97.1%; in assay [18], 73.2%. Moreover, the growth in assay [19] is 95.1%; in assay [20], 94.2%.
On to `COc1ccc(-c2c(C)nn3c(NCCN4CCOCC4)cc(C)nc23)cc1OC`, for which the growth in assay [1] is 106%; in assay [2] it was 97.8%; in assay [3], 96.8%; in assay [4], 86%; in assay [5], 83.6%; in assay [6] it was 101%. The growth in assay [7] is 82%; in [8], 81.9%; in [9], 99.9%; in [10] it was 96.3%; in [11] it was 95.1%; in assay [12], 94.4%. In addition, the growth in assay [13] is 93.2%; in assay [14] it was 91.4%; in [15], 82.2%; in [16] it was 89.7%; in assay [17], 97.2%; in assay [18], 97.6%. The growth in [19] was 87.5%; in assay [20], 103%.
Take `COc1ccc(C(=O)CCC(=O)O)cc1`: the growth in assay [1] was 99.7%; in assay [2] it was 49.1%; in [3] it was 87%; in [4] it was 80.4%; in assay [5] it was 109%; in assay [6] it was 95.6%. Further, the growth in [7] was 95%; in assay [8] it was 98.7%; in assay [9] it was 80.2%; in [10] it was 95.3%; in [11] it was 77.6%; in assay [12] it was 49.8%. Further, the growth in [13] was 99.9%; in assay [14], 104%; in assay [15], 83.1%; in assay [16], 92.5%; in assay [17] it was 99.8%; in [18], 99.7%. The figures for the growth in assay [19] and in assay [20] were 90.2% and 112%, respectively.
On to `COC(=O)c1cc2c(=O)[nH]cc3c2c(n1)CCC3`, for which the growth in [1] was 116%; in assay [2] it was 99.3%; in assay [3], 99.3%; in assay [4], 106%; in [5] it was 100%; in assay [6] it was 100%. For the same molecule, the growth in assay [7] was 112%; in [8], 97.3%; in [9], 102%; in assay [10], 104%; in assay [11] it was 113%; in assay [12], 105%. In addition, the growth in assay [13] was 104%; in assay [14] it was 96.2%; in assay [15], 103%; in [16] it was 93.6%; in assay [17] it was 104%; in [18], 107%. In addition, the growth is 104% in assay [19] and 105% in assay [20].
